According to the supplement of paper PMC10681739:

What follows are sequences tested against T1, ETS1 (UniProt P14921) (assay: ETS1 binding intensity (PBM fluorescence), ETS1 alone (arbitrary fluorescence units); higher = stronger binding). Settings: ETS1 concentration 1 nM; RUNX1 concentration 0 nM.
T1 sequence: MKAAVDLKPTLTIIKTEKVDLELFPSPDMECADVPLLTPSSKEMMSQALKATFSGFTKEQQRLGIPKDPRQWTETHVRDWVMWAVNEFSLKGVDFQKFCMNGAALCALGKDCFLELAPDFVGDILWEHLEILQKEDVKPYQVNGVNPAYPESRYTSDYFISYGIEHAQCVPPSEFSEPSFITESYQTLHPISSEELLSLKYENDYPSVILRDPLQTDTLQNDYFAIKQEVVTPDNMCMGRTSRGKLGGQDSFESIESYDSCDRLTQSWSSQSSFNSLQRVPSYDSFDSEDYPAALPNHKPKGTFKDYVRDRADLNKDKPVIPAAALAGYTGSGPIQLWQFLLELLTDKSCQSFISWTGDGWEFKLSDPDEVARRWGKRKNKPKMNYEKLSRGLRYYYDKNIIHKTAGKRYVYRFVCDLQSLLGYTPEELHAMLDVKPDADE
Description: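 Cooperative genomic-context PBM: 36-bp genomic probes with neighbouring ETS1 and RUNX1 sites, double-stranded on Agilent 4x180k arrays. Full-length recombinant human ETS1 (1 nM) was incubated alone or with RUNX1 (25 nM) and detected with anti-ETS1 antibody plus Alexa488 secondary. Value is the median fluorescence intensity over 4 replicate spots; the ETS1+RUNX1 data were normalised to the ETS1-only data using probes without RUNX1 sites. The 36-bp variable region sits on the array probe with constant linker/primer flanks that are not printed.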

Sequence | ETS1 binding intensity
GAGTGGGGGTGGGGAGGAAGCCACAGGGCCGGGCTG | 624
TGAGAGTAAAAAGGATGTGGTTTCCTTTCATTTTTT | 1580
CGGGACACAGGAAGCCGTTGTGGGGCCCCGGGGCCA | 1960
CTCTGGCAGGAAGCTCTGAGGGCTAAACCACAAAAA | 1110
GAGGACGCGGAAGTCCTTCTTGCGGGGCGGAGCTAG | 891
GACATATCCTGCATTCTCAGAAAAACCACAGGCTAG | 391
ACAATAACAGGAAGTGGTGGGGACTGCGGTGACCTG | 4750
GGCCGTTCTTCCGCCTGCAGGGTGGTCAGCGGAGGT | 571
TGGCTGCCACTGAGAGGATGTGGTGACAGAGGTGGG | 1700
AAGAGGAAATAAATACCAGAGTGAACCCACAAACCT | 441
CTTCTACTTCCTGCCCCGCCCCCAGCTGTGGTCACA | 1420
AACATCCGGTTCCCGGTTCTGCCCCCTACCGCAGCT | 3190
CAACGGCGTAGCCGGAAGTCAGTGGTTTTCGCCCCA | 12100
CACTTGTCCTTCCTGGCCTGCGGCCGCCACCACTTC | 443
GCTATCGAGCTTCCTGCAGCGGTGGCCACCCGAGCA | 482
GCGGGCAGGATCTTCCTGTGGTTTGCCTTGCCCACT | 388
ACGCCGCGCATCCGCGCTTTACGGCGGCCGCAAAAT | 405
AATATCCTGTATGTCATGCTTAAAAAGCCACAAAAC | 547
CGGAGGCGGCCGGAAGTAGCGCTGCGGTTGGCAGCT | 16800
AGACCCGGATATGCGCCGGGGACCCCCAGACCGCGC | 743

Sequence | ETS1 binding intensity
CTGCAGACAGGAGGATGTGGGCTTGCGCGCAAACAG | 675
CCAGACCCGGCGGAACTACCGTGCCCACAAGGCAGC | 396
GCACCGTGGCACTTCCGCGAGCGCCGCAGGCCCTGC | 461
GCACTGTGGGAGGAAGTGGGTATGTGGTGAGCTCTT | 1650
TGTTTGTTTCCGAAGATTAGCCAGCCTGCGGTAGAG | 437
GTGCGGCGGGAAACGCGTTCCCCGGCAACCGCGCCC | 401
CTGCACAAGGAAGCGCCTGTGTTGCTGTGGGCGGAG | 472
AGGCTCATTTCCTGTTTTCATGTGGTTTAGAGAAAA | 2630
CAGACAGGAGGCGGATGTGGGTGGCGCAGAATGAGC | 1820
CAGTGACAGGAAGTGGTTCAGCGGTTGTTTAGGGCT | 7680
TCGGAGACGGCGAAAGGAAACCGCAAGGAGGCCACC | 642
AGGTTTTGAAAGAGGAAACCACATACCCGAAAACCA | 1120
CCATTCACGGGCTTCCGCGGTGTCCCCACCCCCTAA | 724
GACCCATTTCCTGGCTCAGGAGCCCACAGCCCTGGG | 464
CTTGCCACACTTCCTCTTGTTTTGAACCACTATATT | 724
CCCCTCCCTGCTTCCTGTGTGGTGAGGGGTGATCAG | 2040
AGGGCATAAACAGGATGTGGTGTTGGATGAAACCTT | 5290
AGGCTGTGTGAAGGATGTGGTCAGGCGGAGGCCAGG | 604
GCGGGAAAAGGGAAGTTTGCGGGAGGTCAAATCCAC | 563
GACTCTTCCGGCCCAGAGCTTTCGGAGTGCGGTTGC | 399
